High-throughput results deposited in PubChem BioAssay by University of Kansas High Throughput Screening Laboratory.
Hits are enriched below; roughly 3.6% of the tested compounds scored in any of these assays.
mHTT CaM bind: mutant huntingtin-calmodulin interaction inhibitors – biochemical, AlphaScreen, primary screen. P42858. AlphaScreen His-mHTT/GST-CaM binding, luminescence. inhibition, % at 15 µM. 3.6% of 190,000 active. AID 1671202, 2021;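 also: 0% = both proteins with DMSO and 100% = one protein alone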
Pf apPOL inh: Pf-apPOL inhibitors, biochemical, fluorescence; Plasmodium falciparum apicoplast DNA polymerase (apPOL); Recombinant Pf-apPOL, molecular beacon fluorescence, 1.5 h; inhibition, % at 10 µM; 0.25% of 210,000 active; AID 1794808, 2022
The depositor's hits bear a star; . = not tested or not shown. Rule as the data show it: active = inhibition above about 50%; inactive = the rest.

SMILES	mHTT CaM bind	Pf apPOL inh
O=C(c1cc(-c2cccs2)on1)N1CCCC1c1ccc(F)cc1 (stereo not given)	-11.2	-3.7
Fc1ccc2c(c1)[C@@H]1C=CC[C@@H]1[C@H](c1ccccc1Cl)N2	-4.3	.
O=C(COc1ccc(Cl)cc1Cl)Nc1ccc(Br)cc1F	-5.8	-8.4
O=C(Cn1ccc2ccccc21)N1CCC(COCc2ccccc2)CC1	58.0*	-15.9
CCNc1nccc(N2CCC(CC(=O)N3CCN(c4cccc(Cl)c4)CC3)CC2)n1	50.7*	-5.6
O=C(CCC(=O)N1CC2CCCN2c2ccccc21)NCCc1ccc(Cl)cc1 (stereo not given)	74.8*	-1.3
Cc1ccc(C=C2CCc3ccccc3C2=O)cc1	.	-15.0
COc1ccccc1OCC(O)CN1CCN(c2ccc(F)cc2)CC1 (stereo not given)	-14.0	-10.2
O=C(NCCc1ccncc1)c1ccc(N2CCNC(c3ccccc3)C2)nc1 (stereo not given)	18.2	1.6
CN(C)c1cccc(OCc2noc(-c3ccccc3Cl)n2)c1	67.5*	-9.3
COc1ccc(-c2nc3ccccc3[nH]2)cc1	9.5	-4.1
CCN(CC)CCNC(=O)c1cc(OC)c(OC)c(OC)c1	-23.4	1.5
Cc1cc(C)nc(NS(=O)(=O)c2ccc(NC(=O)C3C(C=C(Cl)Cl)C3(C)C)cc2)n1 (stereo not given)	67.0*	-5.3
COc1ccccc1C(=O)Nc1nc2n(n1)C(c1ccccc1)C=C(c1ccccc1)N2 (stereo not given)	68.0*	-3.0
O=C1S/C(=C\c2cc3c(cc2Cl)OCO3)C(=O)N1c1ccccc1	5.0	-2.9
CS(=O)(=O)c1cccc(-c2nnc(NC(=O)C3c4ccccc4Oc4ccccc43)o2)c1	99.3*	-114.0
COc1ccc(NCc2ccccc2[N+](=O)[O-])cc1OC	64.4*	3.7
COc1ccccc1N1CCN(C(=O)c2ccc(CSc3ccccc3)cc2)CC1	68.4*	-5.0
CCOc1ccc(CCNC(=O)Cn2nnc(-c3ccc(OC)cc3)n2)cc1OCC	76.0*	-4.8
COc1ccc(S(=O)(=O)Nc2cccc(N3CCCCC3=O)c2)cc1C	-12.4	-3.8
c1ccc(CNc2nc(-c3ccccn3)cs2)cc1	100.2*	-2.0
CCC(Oc1ccccc1)C(=O)NC1CCCC1 (stereo not given)	-7.3	-1.7
COc1ccc(NC(=O)C2CCCN(c3cn[nH]c(=O)c3)C2)cc1OC (stereo not given)	6.9	7.9
COc1cccc(C2C3=C(CC(C)(C)CC3=O)NC3=C2C(=O)c2ccccc23)c1 (stereo not given)	58.0*	0.9
Nc1nnc(-c2ccccc2)s1	-8.2	2.6
SMILES	mHTT CaM bind	Pf apPOL inh
CC(C)c1cc(C2CCCN2C(=O)c2ccco2)no1 (stereo not given)	-6.3	0.0
O=C(Cc1ccccc1)Nc1ccc(Nc2ccccc2)cc1	61.6*	-4.5
O=C1CCC[C@@H]2C=C[C@H](c3ccc(Br)cc3)[C@H]3CCN1[C@@H]32	52.0*	-33.3
Nc1ccc2[nH]c3c(c2c1)CCCC3	67.8*	.
Cc1cccn2c(=O)c3cc(C(=O)NCc4ccccc4)c(=N)n(Cc4ccco4)c3nc12	38.0	12.3
CCN(CC)c1nc(-c2ccc(OC)c(OC)c2)cc(C(F)(F)F)n1	-38.0	-7.2
CC(=O)NC(c1ccc(C(C)C)cc1)c1cc(Cl)c2cccnc2c1O (stereo not given)	100.0*	11.9
O=C(Nc1cc(F)ccc1F)C(=O)NC1CC1	-2.1	-3.0
N#CC1=C(N)Oc2n[nH]c(-c3ccccc3)c2C12c1ccccc1-c1ccccc12	90.0*	-1.6
O=C(CN1C(=O)/C(=C/c2cccc(Cl)c2)Sc2ccccc21)NCCN1CCCCCC1	54.0*	-0.8
Cc1cc2ccccc2n1CCNS(=O)(=O)c1ccc(Br)cc1	36.0	-1.3
COc1ccccc1C1C(C(=O)Nc2ccccc2)=C(C)Nc2nc(-c3ccccc3)nn21 (stereo not given)	47.0	-12.3
O=C(NCc1cccc(F)c1)N1CCc2nc3cc(-c4ccccc4)[nH]n3c(=O)c2C1	36.1	-0.8
Cn1nc([N+](=O)[O-])nc1Sc1cccc2cccnc12	66.1*	-18.1
Cc1cc(Cl)nc(Cl)c1C(=O)NC(=O)Nc1ccc(Cl)cc1	-8.0	9.7
CNC(=O)c1cn2ccnc(-c3ccccc3)c2n1	-3.7	6.3
O=[N+]([O-])c1ccccc1-c1ccc(/C=C/c2ccncc2)o1	69.0*	6.0
COc1ccccc1NC1=CC(=NS(=O)(=O)c2cccs2)c2ccccc2C1=O	91.0*	-14.9
CC(C)C(=O)NC(Nc1ccccc1)C(Cl)(Cl)Cl (stereo not given)	-6.0	-0.8
CC(C)c1ccc(N(CC(=O)Nc2cccc([N+](=O)[O-])c2)S(C)(=O)=O)cc1	20.1	0.8
Cc1ccccc1-c1nc(C)c(C(=O)N(C)C)s1	0.0	-8.5
CCc1ccc(CNC(=O)CCCN2C(=O)CCn3nc(C)cc32)cc1	5.8	-3.3
Cn1c(=O)c([N+](=O)[O-])c(NCCCO)c2ccccc21	-2.6	4.0
O=C(Nc1nnc2ccccn12)c1cc(F)cc(F)c1	81.6*	-10.6
CS(=O)(=O)c1ccc(Cc2nnc(NC(=O)CSc3ccc(Cl)cc3)o2)cc1	56.5*	-25.0
SMILES	mHTT CaM bind	Pf apPOL inh
CNC(=O)CSc1ncc(-c2ccc(Br)cc2)n1Cc1ccccc1	69.1*	-7.8
O=C(Nc1ccc(F)cc1)c1ccc(N2CCC(NCc3ccc(Cl)cc3)C2)nc1 (stereo not given)	-3.6	-7.0
COc1ccc(CN2CCc3nc(Nc4ccccc4F)ncc3C2)cc1	-3.8	-1.5
[N-]=[N+]=N[C@@H](CCN1CC[C@H](NC(=O)OCc2ccccc2)CCC1=O)c1ccccc1	14.9	-0.2
Cc1ccc(C2CC(c3ccc(Br)cc3)=NN2C(=O)CCC(=O)O)cc1 (stereo not given)	18.0	4.4
Oc1c(Cl)cc(Cl)cc1C=Nc1ncc(Cl)cc1Cl	.	-12.8
COc1cccc(C2C3CN(C(C)C)CC=C3C(C#N)=C(N)C2(C#N)C#N)c1OC (stereo not given)	16.0	-3.3
CC(C)CC1C(=O)N(Cc2cn(Cc3ccco3)nn2)CCS(=O)(=O)N1Cc1ccc(-c2ccncc2)cc1 (stereo not given)	32.9	-5.3
COc1ccc(/C=C/c2ccccn2)cc1	-6.0	-0.6
COc1cccc(/C=C2N=C(/C=C/c3ccccc3OC)OC/2=O)c1	3.0	4.6
COc1c(C(=O)N2CCN(c3ccccc3F)CC2)sc2cccc(F)c12	12.6	0.8
COc1ccccc1N1CCN(Cc2cc(OC)c(O)c([N+](=O)[O-])c2)CC1	-1.8	-7.1
Cc1cccc(-n2nc3c(c2NC(=O)c2ccc(Br)o2)CS(=O)(=O)C3)c1C	5.0	-3.9
O=C(c1ccc(Cl)s1)N1CCc2nc(-c3ccc(Cl)cc3)ncc2C1	-5.6	-4.9
CC1CCC(C)N(C(=O)c2cc3n(n2)C(C(F)(F)F)CC(c2ccccc2)N3)C1 (stereo not given)	30.0	-1.0
Cc1sc2nc(SCC(=O)NCCO)[nH]c(=O)c2c1C	-2.0	-3.3
Cc1ccc(N2S(=O)(=O)c3ccccc3S2(=O)=O)c(C)c1	3.0	1.7
COc1ccc(C(NC(=O)/C=C/c2ccccc2)NC(=O)/C=C/c2ccccc2)cc1OC	8.0	-3.2
Cc1sc2cc(C(=O)N3CCC(C)CC3)[nH]c2c1CN1CCOCC1	68.7*	-7.0
